# BRCA1 expr up = BRCA1 expression activation; Potency, µM (highest dose often 46.1 µM), inactives show at the highest dose activation, actives largely listed as activators; actives 1.1% (n = 380,000); AID 624202; MCF7-BRCA1-FFLuc reporter, luminescence, 48 h; response scale: scaled: vehicle 0%, 10 µM genistein 100%; further: nearly all actives have a fitted effect of over 80% in size
#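 Cells: MCF7-BRCA1-FFLuc, 2000/well. Exposure: 48 h, 37 °C, 5% CO2. Read: luminescence, 15 min post-substrate. Controls: genistein 10 microM (maximal activation), DMSO (neutral).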
# GLP1R ag = agonists of human GLP-1 receptor; P43220; HEK293 GLP-1R CRE-luciferase, luminescence, 4-6 h; cells express a hypersensitive GLP-1R form; Potency, µM (series often up to 45.6 µM), for inactives: at the highest dose activation, hits mostly activators; actives 0.007% (n = 380,000); further: % of control where 0% means no effect
# Target sequence (P43220 whole entry, looked up): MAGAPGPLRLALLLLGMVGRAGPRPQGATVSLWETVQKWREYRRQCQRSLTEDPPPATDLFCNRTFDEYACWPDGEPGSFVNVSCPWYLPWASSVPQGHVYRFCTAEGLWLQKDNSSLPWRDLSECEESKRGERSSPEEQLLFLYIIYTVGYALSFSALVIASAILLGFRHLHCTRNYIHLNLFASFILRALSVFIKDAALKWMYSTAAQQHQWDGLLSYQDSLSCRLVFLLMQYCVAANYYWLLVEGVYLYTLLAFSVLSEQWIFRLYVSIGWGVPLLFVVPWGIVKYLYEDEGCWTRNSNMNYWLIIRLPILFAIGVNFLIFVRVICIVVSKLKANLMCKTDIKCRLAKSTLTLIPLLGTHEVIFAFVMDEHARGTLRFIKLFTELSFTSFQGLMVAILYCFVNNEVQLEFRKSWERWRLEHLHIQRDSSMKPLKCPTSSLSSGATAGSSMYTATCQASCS
# HEK293 tox = cytotoxicity in counter-screen for GLP-1R inverse agonists; HEK293 cAMP-luciferase reporter cells, luminescence, 24 h; Potency, µM (doses to about 38.3 µM), for inactives: at the top dose activity change, negative = inhibition, usual class: inhibitors; actives 0.13% (n = 410,000);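 further: loss of luciferase light is scored as toxicity; on the % scale 0 is the no-effect control and ±100 the full control effect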
#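 A 23 nL compound transfer followed 12 hours of cell culture at 37 deg C; exposure then lasted 24 hr. Luciferase assay detection reagent was dispensed and plates read for luminescence after a 12 min room-temperature wait.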
# GLP1R inv ag = acts as inverse agonist at human GLP-1 receptor; HEK293 GLP-1R CRE-luciferase, luminescence, 24 h; GLP-1R form is constitutively active; Potency, µM (top dose mostly 38.3 µM), for inactives: top-dose activity change, negative = inhibition, hits mostly inhibitors; actives 1.6% (n = 410,000); AID 624417; further: on the % scale 0 is the no-effect control and ±100 the full control effect; nearly all actives have a fitted effect of over 55% in size
#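 Luminescence readout: a drop in cAMP-driven luciferase signal flags inverse agonism at a constitutively active GLP-1R stably expressed in HEK293. Compound exposure lasted 24 hr at 37 deg C, 5% CO2.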
# * = called active by the depositor; ? = inconclusive; . = no result shown. Hits are enriched below; roughly 2.6% of the tested compounds scored in any of these assays. The call rests on the fitted dose curve; in most records, active means well fitted curve in the direction sought with a large enough effect; inconclusive means small, poorly fitted or top-dose-only effect, or another doubt; inactive means no such curve, though single readings can be large; an effect the other way counts as inactive or inconclusive. Potency means the concentration at half of the fitted maximal effect.
SMILES,BRCA1 expr up,GLP1R ag,HEK293 tox,GLP1R inv ag
c1ccc(CN2CCC(Nc3nc(-c4cccs4)nc4ccccc34)CC2)cc1,-81%,-4%,?,7.1µM*
CCCCNC(=O)Cn1c(SCc2ccccc2C)nc2ccncc21,11%,.,.,.
O=[N+]([O-])c1ccc(-c2nc(-c3cccs3)c(-c3cccs3)[nH]2)cc1,-73%,-5%,?,3.2µM*
CC1CCCC(NC(=O)COC(=O)c2cc(S(=O)(=O)N3CCOCC3)ccc2F)C1C (centres undefined),3%,-7%,4%,12%
COc1c(C)cc(Br)cc1C(=O)Nc1ccc(Cc2ccncc2)cc1,0%,4%,0%,10µM*
CC(C)Cn1nc(NC(=O)c2cccs2)c2cc3ccccc3nc21,-11%,-9%,303%,?
C=CCNC(=S)NNc1nc2c(c(=O)[nH]1)C1(CCCCC1)Cc1ccccc1-2,4%,0%,-17%,10µM*
CC1=CC(C)C(/C=N/N=C(N)N)C(C)C1 (centres undefined),-83%,-1%,11%,8.9µM*
CCCCNC(=O)CSc1nc2ccccc2nc1Cc1ccc(C)cc1,2%,2%,5%,0%
CSc1ccc2c(c1)C(N1CCN(C)CC1)Cc1ccc(F)cc1S2 (centres undefined),-32%,-2%,?,?
CCOc1cc2c(cc1O)C(=NOC)CC1C2CCC2(C)C(O)CCC12 (centres undefined),-80%,4%,?,-37%
COc1ccc(CNc2ncnc3c2c(-c2ccccc2)cn3-c2ccccc2)cc1,.,.,0%,6.3µM*
CCOC(=O)c1ccc(NC(=O)C2CCCN(c3ncnc4onc(C)c34)C2)cc1 (centres undefined),.,.,-7%,-15%
O=C(Nc1cc(S(=O)(=O)N2CCOCC2)ccc1N1CCCC1)c1ccccc1C(F)(F)F,-22%,0%,2%,9%
CCN(Cc1ccncc1)Cc1cn[nH]c1-c1ccc(OC)cc1F,-23%,20%,9%,8%
O=C(CN1CCN(Cc2ccccc2Cl)C1=O)NC1CCCCCC1,11µM*,-2%,-13%,?
CN(C)c1ccc(/C=C/c2cnnc3ccccc23)cc1,-58%,.,.,.
CCOC(=O)C(=NCCOC)NNc1cc(Cl)ccc1Cl,-2%,21%,-9%,2.8µM*
CC1C=CC(C)C(C(=O)c2ccccc2)C1C(=O)c1ccccc1 (centres undefined),6%,6%,7%,13µM*
COC(=O)c1cc(N=Nc2c(C)[nH]c3ccccc23)cc(C(=O)OC)c1,-1%,-1%,5%,11%
O=C(CSc1nc2ccc(NC(=O)CSc3nnnn3-c3ccccc3)cc2s1)Nc1ccccc1,-28%,2%,10µM*,?
COc1ccc(OCC(=O)N2c3ccc(C)cc3C3CN(C)CCC32)cc1 (centres undefined),-4%,7%,11%,-22%
COc1ccc(/C=C/C(=O)Nc2ccc3nc4c(c(Nc5ccccc5OC)c3c2)CCCC4)cc1,.,.,?,8.9µM*
CCOC(=O)C(=CNNc1cccc(Cl)c1)C(=O)OCC,-39%,-3%,-3%,5µM*
O=C(COc1ccc(Cl)cc1)NNC(=O)c1ccccn1,-24%,-1%,0%,-26%
SMILES,BRCA1 expr up,GLP1R ag,HEK293 tox,GLP1R inv ag
O=C(Nc1ccc2c(c1)COC2=O)c1ccc(Cl)c(Cl)c1,14µM*,-1%,-1%,13%
O=C(CN1CCN(Cc2ccc3c(c2)OCO3)CC1)N1CCc2[nH]c3ccc(F)cc3c2C1,-52%,-5%,-18%,8.9µM*
Cn1c(SCc2ccc(F)cc2)nnc1-c1ccccn1,4.5µM*,-7%,-5%,0%
Cc1ccc(Cl)cc1NC(=O)Cn1nnc2sc3c(c2c1=O)CCC(C(C)(C)C)C3 (centres undefined),.,.,6%,-8%
CN(C)CCNC(=O)COc1ccc(C23CC4CC(CC(C4)C2)C3)cc1,-48%,8%,?,2.8µM*
CCCCCC(=O)N1C[C@@H](n2cc(-c3ccc(F)cc3)nn2)[C@H](O)C[C@@H]1c1ccc(C)cc1,-50%,5%,-27%,?
C(/C=C/c1ccccc1)=N/N1CCN(c2ccccc2)CC1,7.9µM*,-25%,9%,0%
Cc1cc(C)c(S(C)(=O)=O)c(Oc2cccc(Cl)c2)n1,6%,0%,-3%,5%
c1ccc(N=c2nc(-c3ccccc3)n(-c3ccccc3)s2)cc1,-41%,.,.,.
FC(F)(F)c1ccccc1Cc1c(-c2ccc(Cl)cc2)nc2c3ccccc3ccn12,-34%,9%,4%,6%
Nc1sc2c(c1C(=O)NCCc1ccccc1)CCCC2,.,.,-7%,10%
COc1ccccc1C(=O)Nc1ccccc1N1CCN(S(C)(=O)=O)CC1,-24%,-7%,-9%,7%
COC(=O)c1ccccc1NC(=O)c1cc(C)nc2c1c(C)nn2-c1ccc(C)cc1,.,.,11%,10%
COc1ccc(CNCCC2(Cc3ccccc3)CC(C)N(C)CC2C)cc1OC (centres undefined),-57%,1%,-5%,?
Cc1ccc(-c2ccc(/C=C3\SC(N4CCOCC4)=NC3=O)o2)cc1,-46%,5%,71%,4.5µM*
CNC(=S)N(CCc1c(C)[nH]c2ccc(C)cc12)Cc1ccco1,-42%,12%,2%,10µM*
Oc1c(C(c2ccc(Cl)cc2Cl)N2CCCC2)sc2nc(-c3ccco3)nn12 (centres undefined),.,.,-10%,10%
O=C(c1cc([N+](=O)[O-])ccc1N1CCCCC1)N1CCc2ccccc21,-12%,7%,?,2µM*
Cc1ccccc1-c1ccc2c(c1)O[C@@H](CN(C)C(=O)Nc1ccc(C(F)(F)F)cc1)[C@H](C)CN([C@@H](C)CO)S2(=O)=O,0%,6%,-9%,6.3µM*
C=CCOc1ccc(C=CC(=O)c2c(O)c(OC)c(OC)c(OC)c2OC)cc1,-48%,-9%,-17%,7.9µM*
CCN1CCN(c2cc(C)c3cc(NC(=S)N4CCOCC4)ccc3n2)CC1,-23%,2%,?,?
CCn1cc(C(=O)NCCN(CC(C)C)CC(C)C)c(=O)c2cc(S(=O)(=O)N3CCOCC3)ccc21,2%,9%,-18%,7.9µM*
O=C1c2ccccc2C(=O)N1c1ccc(S(=O)(=O)N2CCOCC2)cc1,10%,.,.,.
Cc1ccc(C)c(OCc2cc(C(=O)N3CCN(c4ccccc4)CC3)no2)c1,7.1µM*,10%,6%,?
CCN(CC)CCN(Cc1cc2cc(C)ccc2[nH]c1=O)C(=O)Nc1ccccc1OC,1%,-9%,?,13µM*
CCOC(=O)c1ccc(NC(=O)N(CC)CC)cc1,2.5µM*,-3%,-10%,0%
c1ccc(-c2ccc3ccccc3n2)cc1,11µM*,22%,0%,20%
COc1ccc(/C=C/c2onc(C)c2S(=O)(=O)N2CCC(C(=O)N3CCCCCC3)CC2)cc1,-26%,2%,18%,5µM*
O=C(CC(O)(CC(=O)OCc1ccccc1)C(=O)OCc1ccccc1)OCc1ccccc1,-22%,9%,-1%,8.9µM*

# Source: PubChem BioAssay
